The source of these data is PubChem BioAssay (EPA / NIEHS).

Results filed as inconclusive are left out. Calls of active or inactive are those of the source. The calls were made as follows: active = hit-call score of the fitted dose curve at least 0.9, where 1 is the maximum; inconclusive = response in the unintended direction; inactive = score below 0.9.

human Rho Associated Coiled-coil Containing Protein Kinase 1 (ROCK1), ROCK1 (gene 6093), sequence (Q13464 whole entry, looked up): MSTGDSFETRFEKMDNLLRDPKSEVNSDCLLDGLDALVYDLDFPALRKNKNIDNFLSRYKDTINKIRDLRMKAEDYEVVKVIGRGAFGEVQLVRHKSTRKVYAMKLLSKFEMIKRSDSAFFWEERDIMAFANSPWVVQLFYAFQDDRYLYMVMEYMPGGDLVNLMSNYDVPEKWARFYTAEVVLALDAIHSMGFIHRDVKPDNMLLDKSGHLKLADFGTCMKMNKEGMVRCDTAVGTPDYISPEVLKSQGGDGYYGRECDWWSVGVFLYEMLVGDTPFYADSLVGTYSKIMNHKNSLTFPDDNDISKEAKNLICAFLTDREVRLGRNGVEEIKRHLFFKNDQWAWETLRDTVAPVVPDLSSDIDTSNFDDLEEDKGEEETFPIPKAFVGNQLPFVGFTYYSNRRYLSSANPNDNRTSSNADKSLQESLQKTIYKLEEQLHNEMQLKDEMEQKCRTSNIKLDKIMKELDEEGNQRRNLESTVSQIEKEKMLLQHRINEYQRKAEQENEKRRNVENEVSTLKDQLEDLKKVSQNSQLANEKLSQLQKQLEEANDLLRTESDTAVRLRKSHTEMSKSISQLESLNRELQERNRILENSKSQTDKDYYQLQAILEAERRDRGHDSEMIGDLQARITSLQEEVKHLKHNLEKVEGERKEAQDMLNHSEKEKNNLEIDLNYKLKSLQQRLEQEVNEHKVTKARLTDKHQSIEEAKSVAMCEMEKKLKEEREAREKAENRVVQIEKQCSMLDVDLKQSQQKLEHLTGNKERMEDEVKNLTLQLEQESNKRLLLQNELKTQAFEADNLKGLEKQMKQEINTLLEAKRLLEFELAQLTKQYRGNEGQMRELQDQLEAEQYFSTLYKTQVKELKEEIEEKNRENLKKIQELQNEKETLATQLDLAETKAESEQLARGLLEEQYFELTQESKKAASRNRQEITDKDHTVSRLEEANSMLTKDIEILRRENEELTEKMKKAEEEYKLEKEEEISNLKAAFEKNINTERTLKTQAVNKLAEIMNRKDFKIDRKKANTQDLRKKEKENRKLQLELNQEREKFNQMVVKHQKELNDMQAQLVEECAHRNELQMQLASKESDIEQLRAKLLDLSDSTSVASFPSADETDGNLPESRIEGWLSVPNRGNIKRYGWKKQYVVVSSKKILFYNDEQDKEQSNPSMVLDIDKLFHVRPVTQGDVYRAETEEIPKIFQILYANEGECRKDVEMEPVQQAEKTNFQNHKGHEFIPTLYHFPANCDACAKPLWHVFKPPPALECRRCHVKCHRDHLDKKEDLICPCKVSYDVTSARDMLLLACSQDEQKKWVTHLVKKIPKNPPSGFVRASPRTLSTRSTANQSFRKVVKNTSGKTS
human Protein Tyrosine Phosphatase Non-receptor Type 6 (PTPN6), PTPN6 (gene 5777), sequence (P29350 whole entry, looked up): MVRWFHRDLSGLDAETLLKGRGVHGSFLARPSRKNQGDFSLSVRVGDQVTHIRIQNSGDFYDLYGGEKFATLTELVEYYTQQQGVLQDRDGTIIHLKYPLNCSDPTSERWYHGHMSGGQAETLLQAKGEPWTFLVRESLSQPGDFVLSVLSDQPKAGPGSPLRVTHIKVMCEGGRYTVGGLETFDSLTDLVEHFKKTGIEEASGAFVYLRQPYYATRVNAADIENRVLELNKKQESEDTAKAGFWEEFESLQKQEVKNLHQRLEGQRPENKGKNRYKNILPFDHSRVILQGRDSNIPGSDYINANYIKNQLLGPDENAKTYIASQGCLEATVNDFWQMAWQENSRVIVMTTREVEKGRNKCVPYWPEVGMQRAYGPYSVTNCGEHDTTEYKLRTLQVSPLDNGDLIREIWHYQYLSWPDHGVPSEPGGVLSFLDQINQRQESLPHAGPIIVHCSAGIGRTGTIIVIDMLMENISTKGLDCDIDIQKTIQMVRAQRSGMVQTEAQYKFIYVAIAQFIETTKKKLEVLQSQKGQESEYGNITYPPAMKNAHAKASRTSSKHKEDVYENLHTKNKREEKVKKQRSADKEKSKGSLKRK

The target of one assay is human Protein Tyrosine Phosphatase Non-receptor Type 6 (PTPN6), PTPN6 (gene 5777) (UniProt P29350). Description: NVS_ENZ_hPTPN6: NovaScreen (NVS) Enzymatic Assay for human Protein Tyrosine Phosphatase Non-receptor Type 6 (PTPN6) (AID 2283210). The method in brief:
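Recombinant human PTPN6 from SF9 cells, enzyme activity followed by fluorescence after mobility-shift separation of substrate and product at 1.33 h. Chemicals first tested at a single 25 uM in duplicate, then confirmed across concentration series; loss of signal relative to DMSO.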
For the molecule `Cc1ccc2ncccc2c1`, the call was inactive.

Consider `O=[N+]([O-])C(CO)(CO)CO`, for which the molecule was classed as inactive.

For the molecule `C[C@]12C=CC(=O)C=C1CC[C@@H]1[C@@H]2C(=O)C[C@@]2(C)[C@H]1CC[C@]2(O)C(=O)CO`, the molecule was classed as inactive. Regarding `Oc1ccc2ccccc2c1N=Nc1ccccc1`, the molecule was classed as inactive.

Turning to `COc1ccc(C)cc1N`, the result was inactive.

The next assay addresses human Rho Associated Coiled-coil Containing Protein Kinase 1 (ROCK1), ROCK1 (gene 6093) (UniProt Q13464). Description: NVS_ENZ_hROCK1: NovaScreen (NVS) Enzymatic Assay for human Rho Associated Coiled-coil Containing Protein Kinase 1 (ROCK1) (AID 2283214). Put shortly:
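Compounds first run in duplicate at 25 uM against recombinant human ROCK1, then followed in concentration series. Kinase activity was read 1 h post-dosing by fluorescence with mobility-shift separation, as signal loss relative to DMSO.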
Consider `CCCCCCCCCCCCCCCCCC(=O)O`, for which the call was inactive. Regarding `Cc1ccc(C)c(O)c1C`, the call was inactive. The same measure, in the same setting: in the case of `Cc1nc(C)nc(N2C[C@@H](C)N(c3ccnc([C@@H](C)O)n3)[C@@H](C)C2)n1` it was “inactive”; in that of `Cc1cccc([N+](=O)[O-])c1C`, “inactive”. Consider `CC(=O)OCCOCCOCCOC(C)=O`, for which the result was inactive.
